Data published in PubChem BioAssay (NCATS).
Records with an inconclusive call do not appear. The source made the active and inactive calls. Unless noted, calls follow the shape of the dose curve; as a rule, active = well fitted curve in the direction sought with a large enough effect; inconclusive = small, poorly fitted or top-dose-only effect, or another doubt; inactive = no such curve, though single readings can be large; an effect the other way counts as inactive or inconclusive.

How the values were obtained:
[1] = Primary redox qHTS assay for identification of artifact compounds. (AID 1845223);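 also: 0% = DMSO and 100% = reference compound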
Summary of the method: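 Amplex Red (25 uM) and HRP (250 mU/mL) in HBSS, with compounds for 15 min, then 250 uM DTT for 30 min, room temperature, dark. Fluorescence 525/598 nm read; normalized to DMSO and 10 uM DA3003; Hill fit.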

[2] = qHTS profiling for inhibitors of Plasmodium falciparum proliferation (AID 504749);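 also: 0% = DMSO vehicle and full inhibition = artemisinin control; nearly all actives have a fitted effect of over 60% in size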; conditions: P. falciparum in erythrocytes, SYBR Green DNA, 72 h
Summary of the method: (§1)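 Infected RBCs, 0.3% parasitemia/2.5% Hct final; cpd 72 h, 37 C, 5% CO2; lysis buffer with saponin/triton/SYBR Green I, o/n RT dark; FI 485/535; norm. to artemisinin (0.29 uM) and DMSO.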

[3] = system: 3D7; test: as above; conditions: P. falciparum in erythrocytes, SYBR Green DNA, 72 h; series mostly up to 28.7 µM
Summary of the method: as §1

[4] = system: AS120; test: as above; conditions: P. falciparum in erythrocytes, SYBR Green DNA, 72 h; series mostly up to 28.7 µM
Summary of the method: as §1

[5] = system: ATS189; test: as above; conditions: P. falciparum in erythrocytes, SYBR Green DNA, 72 h; series mostly up to 28.7 µM
Summary of the method: as §1

[6] = qHTS drug screen for cell cycle checkpoint inhibitors in PARPi-resistant BRCA-mutant ovarian cancer cell lines. (AID 1963452; calls by dose curve); conditions: PEO1/OlaR viability, CellTiter-Glo luminescence, 96 h, stronger effect = lower value
Summary of the method: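 PEO1, PEO4 and PEO1/OlaR ovarian cancer cells, 600 per well, exposed 96 h at 37C to a dilution series. Viability read by CellTiter-Glo luminescence, normalized to DMSO and empty wells; activity summarized as Z-AUC.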

[7] = biological target: Cytochrome P450 2D6 (Homo sapiens) (UniProt P10635); test: qHTS for inhibitors of CYP2D6 against the NCATS DSHEA and TCM libraries (AID 1919972); also: % is scaled to controls: 0 for no effect and ±100 for the full control effect
Summary of the method: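 Luminescent P450-Glo read-out of CYP2D6 turnover of a luciferin substrate after NADPH-driven reaction of 30-45 min at room temperature. Compounds were first preincubated 15 min with enzyme at titrated concentrations; quinidine was the intraplate control.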

[8] = biological target: Cytochrome P450 2C9 (Homo sapiens) (UniProt P11712); test: qHTS for inhibitors of CYP2C9 against the NCATS DSHEA and TCM libraries (AID 1919973);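 also: luminogenic pro-luciferin CYP2C9 substrate turned into luciferin with NADPH regeneration; % is scaled to controls: 0 for no effect and ±100 for the full control effect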
Summary of the method: (§2)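 Luminescent P450-Glo format: compounds preincubated 15 min with enzyme and luciferin substrate, reaction run 30-45 min after NADPH regeneration solution. Intraplate controls: ketoconazole for CYP3A4 and CYP2C19, sulfaphenazole for CYP2C9.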

[9] = biological target: Cytochrome P450 2C19 (Homo sapiens) (UniProt P33261); test: qHTS for inhibitors of CYP2C19 against the NCATS DSHEA and TCM libraries (AID 1919974);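 also: luminescence from luciferin released by CYP2C19 oxidation of a pro-luciferin substrate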; also: potency is read from the fitted curve at half-maximal effect
Summary of the method: as §2

[10] = KB-3-1 P-gp reporter qHTS against the NCATS DSHEA and TCM libraries (AID 1919975); also: 0% is about no effect
Summary of the method: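 CellTiter-Glo luminescence viability readout; KB-3-1 parental cells, 500/well, attached ~4 h, then compound for ~72 h, 37C, 5% CO2. Bortezomib intraplate control.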

[11] = biological target: Cytochrome P450 1A2 (Homo sapiens) (UniProt P05177); test: qHTS for inhibitors of CYPIA2 against the NCATS DSHEA and TCM libraries (AID 1919976);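 also: light from luciferin formed by CYP1A2 from a pro-luciferin substrate; % is scaled to controls: 0 for no effect and ±100 for the full control effect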
Summary of the method: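 Human CYP1A2 with pro-luciferin substrate (typically 100 mM KPO4), 15 min preincubation with compound, then 1x NADPH regeneration for 30-45 min at room temperature in the dark. Luciferin quantified by luciferase luminescence; furafylline intraplate control.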

[12] = qHTS Counterscreen for compound interference against the NCATS DSHEA and TCM libraries (AID 1919978); conditions: firefly luciferase detection reagent interference, luminescence;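 also: compounds preincubated with 1 µM D-luciferin or buffer before detection reagent; % of control where 0% means no effect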
Summary of the method: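 Luminescence counterscreen for detection-kit interference: compounds at 19.5 nM–39.8 uM final, 15 min RT with 1 uM D-luciferin or buffer only; detection reagent added, 30 min RT, then read.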

[13] = Dual reporter qHTS for agonist of Pregnane X Receptor (hPXR) against the NCATS DSHEA and TCM libraries: Fluorescence readout (AID 1920058); also: 0% is about no effect
Summary of the method: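 hPXR-Luc HepG2 cells, 2000/well in charcoal-stripped serum, attached 5 h, dosed for ~24 h at 37 °C. Fluorescence read is CellTiter-Fluor viability (Ex/Em 405/540 nm); rifampicin positive, tetraoctyl ammonium bromide (92 µM) cytotoxicity controls.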

[14] = biological target: Nuclear receptor subfamily 1 group I member 2 (Homo sapiens) (UniProt O75469); test: Dual reporter qHTS for agonist of Pregnane X Receptor (hPXR) against the NCATS DSHEA and TCM libraries: Luminescence readout (AID 1920059); also: 0% is about no effect
Summary of the method: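 Luminescent PXR reporter read (ONE-Glo) after a CellTiter-Fluor viability read, following 24 h, 37C treatment of HepG2 cells stably carrying hPXR-Luc.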

[15] = biological target: Nuclear receptor subfamily 1 group I member 2 (Homo sapiens) (UniProt O75469); test: Dual reporter qHTS for antagonist of Pregnane X Receptor (hPXR) against the NCATS DSHEA and TCM libraries: Luminescence Readout (AID 1920060);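 also: HepG2 cells carrying hPXR luciferase reporter stimulated with rifampicin at 2 µM; 0% is about no effect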
Summary of the method: (§3)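 hPXR-Luc HepG2 cells exposed 24 h at 37 C to compounds with 2 uM rifampicin in antagonist mode; luciferase luminescence measured by ONE-Glo, with CellTiter-Fluor viability read beforehand.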

[16] = Dual reporter qHTS for antagonist of Pregnane X Receptor (hPXR) against the NCATS DSHEA and TCM libraries: Fluorescence Readout (AID 1920061); also: 0% is about no effect
Summary of the method: as §3

[17] = system: 7G8; test: qHTS profiling for inhibitors of Plasmodium falciparum proliferation (AID 504749);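 also: 0% = DMSO vehicle and full inhibition = artemisinin control; nearly all actives have a fitted effect of over 60% in size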; conditions: P. falciparum in erythrocytes, SYBR Green DNA, 72 h; series mostly up to 28.7 µM
Summary of the method: as §1

[18] = system: AA1029; test: as above; conditions: P. falciparum in erythrocytes, SYBR Green DNA, 72 h; series mostly up to 28.7 µM
Summary of the method: as §1

[19] = system: ATS95; test: as above; conditions: P. falciparum in erythrocytes, SYBR Green DNA, 72 h; series mostly up to 28.7 µM
Summary of the method: as §1

[20] = biological target: Cytochrome P450 3A4 (Homo sapiens) (UniProt P08684); test: qHTS for inhibitors of CYP3A4 against the NCATS DSHEA and TCM libraries (AID 1919971);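 also: % is scaled to controls: 0 for no effect and ±100 for the full control effect; inhibition lowers luminescence from luciferin made by CYP3A4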
Summary of the method: as §2

[21] = at 12.8 µM (top of the series), parasite line A
[22] = at 12.8 µM (top of the series), parasite line B
[23] = measured here: PEO1 parental Z-AUC
[24] = at 28.7 µM (top of the series), parasite line A
[25] = at 28.7 µM (top of the series), parasite line B

Chain of Nuclear receptor subfamily 1 group I member 2 (Homo sapiens) (O75469 whole entry, looked up): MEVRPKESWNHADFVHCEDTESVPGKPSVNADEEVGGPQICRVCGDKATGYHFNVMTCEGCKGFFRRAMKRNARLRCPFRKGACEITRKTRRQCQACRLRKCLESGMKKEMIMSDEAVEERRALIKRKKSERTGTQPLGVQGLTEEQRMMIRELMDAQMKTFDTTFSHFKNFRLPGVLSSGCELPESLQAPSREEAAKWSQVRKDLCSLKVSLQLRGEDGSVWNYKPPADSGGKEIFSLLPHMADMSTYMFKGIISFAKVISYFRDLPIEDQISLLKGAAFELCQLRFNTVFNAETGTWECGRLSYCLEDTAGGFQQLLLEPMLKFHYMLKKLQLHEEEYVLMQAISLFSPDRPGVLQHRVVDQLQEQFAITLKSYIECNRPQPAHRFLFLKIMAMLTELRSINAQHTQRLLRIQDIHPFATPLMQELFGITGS
Chain of Cytochrome P450 2C9 (Homo sapiens) (P11712 whole entry, looked up): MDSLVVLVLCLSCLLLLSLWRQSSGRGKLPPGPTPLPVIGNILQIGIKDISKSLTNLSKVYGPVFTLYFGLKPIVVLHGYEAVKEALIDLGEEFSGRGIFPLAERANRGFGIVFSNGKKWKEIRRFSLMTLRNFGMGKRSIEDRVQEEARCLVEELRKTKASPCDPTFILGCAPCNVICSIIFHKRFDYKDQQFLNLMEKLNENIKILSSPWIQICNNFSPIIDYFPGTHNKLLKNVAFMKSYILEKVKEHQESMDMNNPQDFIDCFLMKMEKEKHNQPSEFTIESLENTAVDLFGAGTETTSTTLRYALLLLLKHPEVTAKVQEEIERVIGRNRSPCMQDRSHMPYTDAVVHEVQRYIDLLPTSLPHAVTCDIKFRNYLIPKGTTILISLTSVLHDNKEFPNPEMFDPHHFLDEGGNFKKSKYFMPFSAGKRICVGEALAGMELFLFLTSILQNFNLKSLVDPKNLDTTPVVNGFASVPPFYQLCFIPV
Chain of Cytochrome P450 2D6 (Homo sapiens) (P10635 whole entry, looked up): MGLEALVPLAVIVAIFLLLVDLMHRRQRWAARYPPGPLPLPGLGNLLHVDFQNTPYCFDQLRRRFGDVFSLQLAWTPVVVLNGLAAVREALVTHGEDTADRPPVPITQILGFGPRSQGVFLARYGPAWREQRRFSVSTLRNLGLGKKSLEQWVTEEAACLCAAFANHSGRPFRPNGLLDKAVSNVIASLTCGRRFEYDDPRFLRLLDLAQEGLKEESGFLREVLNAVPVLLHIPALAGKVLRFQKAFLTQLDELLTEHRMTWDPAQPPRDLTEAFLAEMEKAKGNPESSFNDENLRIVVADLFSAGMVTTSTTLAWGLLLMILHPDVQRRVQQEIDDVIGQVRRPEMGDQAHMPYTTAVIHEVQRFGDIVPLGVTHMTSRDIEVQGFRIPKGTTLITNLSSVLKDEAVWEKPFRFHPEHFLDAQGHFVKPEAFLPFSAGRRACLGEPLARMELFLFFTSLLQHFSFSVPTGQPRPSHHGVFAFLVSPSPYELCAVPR
Chain of Cytochrome P450 3A4 (Homo sapiens) (P08684 whole entry, looked up): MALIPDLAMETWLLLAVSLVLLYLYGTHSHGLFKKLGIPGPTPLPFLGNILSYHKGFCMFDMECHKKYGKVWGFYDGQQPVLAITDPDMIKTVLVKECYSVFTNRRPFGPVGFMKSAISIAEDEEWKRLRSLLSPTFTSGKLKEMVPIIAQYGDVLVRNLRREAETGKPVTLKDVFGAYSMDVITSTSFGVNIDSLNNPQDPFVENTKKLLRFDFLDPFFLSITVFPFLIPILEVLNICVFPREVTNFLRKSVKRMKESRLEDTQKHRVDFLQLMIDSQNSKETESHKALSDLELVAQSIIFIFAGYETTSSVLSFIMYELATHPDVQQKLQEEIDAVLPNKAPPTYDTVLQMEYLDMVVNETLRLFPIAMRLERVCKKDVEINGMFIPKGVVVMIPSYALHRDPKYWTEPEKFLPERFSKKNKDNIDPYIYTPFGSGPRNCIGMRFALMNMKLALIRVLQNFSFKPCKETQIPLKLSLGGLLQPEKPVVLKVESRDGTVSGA
Chain of Cytochrome P450 2C19 (Homo sapiens) (P33261 whole entry, looked up): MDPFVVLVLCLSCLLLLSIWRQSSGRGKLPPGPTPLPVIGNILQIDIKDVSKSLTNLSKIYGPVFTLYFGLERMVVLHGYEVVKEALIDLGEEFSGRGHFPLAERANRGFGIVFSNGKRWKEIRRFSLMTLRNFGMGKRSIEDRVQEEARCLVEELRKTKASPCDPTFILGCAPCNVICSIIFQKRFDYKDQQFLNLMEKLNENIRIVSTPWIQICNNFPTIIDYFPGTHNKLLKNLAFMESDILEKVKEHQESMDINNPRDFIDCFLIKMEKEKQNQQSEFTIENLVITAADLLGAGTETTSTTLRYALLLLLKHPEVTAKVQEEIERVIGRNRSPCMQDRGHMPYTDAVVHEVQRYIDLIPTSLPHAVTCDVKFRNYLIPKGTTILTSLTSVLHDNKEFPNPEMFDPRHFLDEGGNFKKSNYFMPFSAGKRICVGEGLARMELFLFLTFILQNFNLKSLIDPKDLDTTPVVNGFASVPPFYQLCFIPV
Chain of Cytochrome P450 1A2 (Homo sapiens) (P05177 whole entry, looked up): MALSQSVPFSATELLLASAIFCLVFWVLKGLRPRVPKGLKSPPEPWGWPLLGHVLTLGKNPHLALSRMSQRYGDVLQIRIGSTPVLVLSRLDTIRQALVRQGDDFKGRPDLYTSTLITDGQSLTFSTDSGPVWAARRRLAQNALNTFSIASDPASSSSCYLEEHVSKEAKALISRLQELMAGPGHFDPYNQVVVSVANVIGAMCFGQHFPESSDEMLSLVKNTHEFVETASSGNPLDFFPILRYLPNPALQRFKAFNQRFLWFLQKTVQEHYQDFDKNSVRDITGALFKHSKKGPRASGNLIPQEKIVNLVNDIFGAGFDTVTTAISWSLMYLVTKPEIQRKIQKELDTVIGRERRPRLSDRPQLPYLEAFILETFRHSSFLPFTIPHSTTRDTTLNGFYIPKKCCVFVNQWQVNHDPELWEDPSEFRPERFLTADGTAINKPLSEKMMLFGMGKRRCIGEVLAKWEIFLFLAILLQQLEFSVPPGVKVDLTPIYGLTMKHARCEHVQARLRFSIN

OC[C@H]1O[C@H](O[C@]2(CCl)O[C@H](CCl)[C@@H](O)[C@@H]2O)[C@H](O)[C@@H](O)[C@H]1Cl
inactive: outcome [1]

Cc1nc2n(c(=O)c1CCN1CCC(c3noc4cc(F)ccc34)CC1)CCC[C@H]2O
inactive: outcome [1]

COC(=O)CCc1ccc(OCC(O)CNC(C)C)cc1 (stereo unspecified)
inactive: outcome [1]

CN1CCN(C(c2ccccc2)c2ccccc2)CC1
inactive: outcome [1] | activity, negative = inhibition [2, 21] 3.5% | activity, negative = inhibition [2, 22] -5.02% | Potency [3] | Potency [4] | Potency [5]

CC(C)n1nc(-c2cc3cc(O)ccc3[nH]2)c2c(N)ncnc21
-1.29: Z-AUC [6, 23]
inactive: Z-AUC [6] -1.59
-1.52: Z-AUC ([6]; measured here: PEO4 Z-AUC)

O=c1[nH]c(=O)n([C@H]2CCCO2)cc1F
inactive: outcome [1]

CC(CCc1ccccc1)NCC(O)c1ccc(O)c(C(N)=O)c1 (stereo unspecified)
inactive: outcome [1]

CN(C)CCCOc1nn(Cc2ccccc2)c2ccccc12
inactive: outcome [1] | activity, negative = inhibition [2, 21] -0.403% | activity, negative = inhibition [2, 22] -0.662% | Potency [3] | Potency [4]

C/C=C/c1ccc(OC)cc1
inactive: outcome [7] | outcome [8] | outcome [10] | outcome [11] | max response [12] -1.84% | outcome [13] | outcome [14] | outcome [15] | outcome [16]
active: Potency [9] 15.8 µM

C#C[C@]1(OC(C)=O)CC[C@H]2[C@@H]3CCC4=C[C@@H](OC(C)=O)CC[C@@H]4[C@H]3CC[C@@]21C
inactive: outcome [1] | activity, negative = inhibition [2, 24] -15% | activity, negative = inhibition [2, 25] -19.2% | Potency [3] | Potency [17] | Potency [18] | Potency [4] | Potency [5] | Potency [19]

CC(=O)OCC(=O)[C@@]1(O)CC[C@H]2[C@@H]3CCC4=CC(=O)C=C[C@]4(C)[C@H]3[C@@H](O)C[C@@]21C
0.219: Z-AUC ([6]; measured here: PEO4 Z-AUC)
inactive: outcome [1] | Z-AUC [6] -0.27
1.1: Z-AUC [6, 23]

Nc1ccc(C(=O)O)cc1
inactive: outcome [20] | outcome [7] | outcome [8] | outcome [10] | max response [12] -2.08% | outcome [13] | outcome [14] | outcome [16] | activity, negative = inhibition [2, 24] -7.02% | activity, negative = inhibition [2, 25] 4.76% | Potency [3] | Potency [17] | Potency [18] | Potency [4] | Potency [5] | Potency [19]

O=c1ccc2ccccc2o1
inactive: outcome [20] | outcome [7] | outcome [8] | Potency [9] | outcome [10] | max response [12] 0.354% | outcome [13] | outcome [14] | outcome [15] | outcome [16] | activity, negative = inhibition [2, 24] 10.1% | activity, negative = inhibition [2, 25] 1.35% | Potency [3] | Potency [17] | Potency [18] | Potency [4] | Potency [5] | Potency [19]
